Measurements taken from PubChem BioAssay AID1159580 (chemical genetic matrix, 2015).
Hit rate of the full screen: of about 5,500 compounds, about 2,000 (36%) were called active. Inconclusive results (about 18%) are left out. No stated cut-off is given here; in the data, active means normalized growth mostly below about 0.91 (no sharp cut-off); inconclusive means no clear call, values can overlap the other calls; inactive means mostly above about 0.92. The list shows a part of the results.

Test: chemical genetic growth profiling, strain panel (AID 1159580);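 further: tested at 20 µM; growth read once vehicle control cultures reached saturation at 30 °C; 1 = growth at the plate median or of vehicle wells; lower values mean less growth of the strain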
Conditions: growth OD

Measured: normalized growth

COc1ccc2c(=O)c(CC(=O)O)coc2c1
inactive: S. cerevisiae deletion strains, locus YJR066W, strain TOR1, active compounds read low 0.902 | S. cerevisiae deletion strains, locus YJR075W, strain HOC1, active compounds read low 1.01 | S. cerevisiae deletion strains, locus YKL009W, strain mrt4, active compounds read low 0.981 | S. cerevisiae deletion strains, locus YKL068W, active compounds read low 0.993 | S. cerevisiae deletion strains, locus YKL085W, strain MDH1 (second series), active compounds read low 1.01 | S. cerevisiae deletion strains, locus YKL085W, strain MDH1, active compounds read low 1.01 | S. cerevisiae deletion strains, locus YKL160W, strain elf1, active compounds read low 1.04 | S. cerevisiae deletion strains, locus YKL190W, strain CNB1, active compounds read low 1 | S. cerevisiae deletion strains, locus YKR001C, strain vps1, active compounds read low 1.03 | S. cerevisiae deletion strains, locus YKR026C, strain gcn3, active compounds read low 0.985 | S. cerevisiae deletion strains, locus YKR091W, strain srl3, active compounds read low 0.99 | S. cerevisiae deletion strains, locus YLL001W, strain dnm1, active compounds read low 1 | S. cerevisiae deletion strains, locus YLL026W, active compounds read low 0.982 | S. cerevisiae deletion strains, locus YLL041C, strain sdh2, active compounds read low 0.98 | S. cerevisiae deletion strains, locus YLR027C, strain aat2, active compounds read low 0.977 | S. cerevisiae deletion strains, locus YLR039C, strain RIC1, active compounds read low 1.07 | S. cerevisiae deletion strains, locus YLR058C, strain SHM2, active compounds read low 0.999 | S. cerevisiae deletion strains, locus YLR102C, strain apc9, active compounds read low 0.992 | S. cerevisiae deletion strains, locus YLR113W, strain HOG1, active compounds read low 0.992 | S. cerevisiae deletion strains, locus YLR221C, strain rsa3, active compounds read low 0.966 | S. cerevisiae deletion strains, locus YLR258W, strain gsy2, active compounds read low 0.992 | S. cerevisiae deletion strains, locus YLR262C, strain YPT6 (second series), active compounds read low 1 | S. cerevisiae deletion strains, locus YLR262C, strain YPT6, active compounds read low 1.03 | S. cerevisiae deletion strains, locus YLR268W, strain sec22, active compounds read low 1.02 | S. cerevisiae deletion strains, locus YLR320W, strain mms22, active compounds read low 0.972 | S. cerevisiae deletion strains, locus YLR330W, strain CHS5, active compounds read low 1.01 | S. cerevisiae deletion strains, locus YLR342W, strain FKS1 (second series), active compounds read low 1.05 | S. cerevisiae deletion strains, locus YLR342W, strain FKS1, active compounds read low 0.989 | S. cerevisiae deletion strains, locus YLR357W, strain rsc2, active compounds read low 0.988 | S. cerevisiae deletion strains, locus YLR370C, strain arc18, active compounds read low 0.974 | S. cerevisiae deletion strains, locus YLR371W, strain rom2, active compounds read low 0.997 | S. cerevisiae deletion strains, locus YLR384C, strain iki3, active compounds read low 0.966 | S. cerevisiae deletion strains, locus YLR418C, strain cdc73, active compounds read low 0.971 | S. cerevisiae deletion strains, locus YML016C, strain PPZ1, active compounds read low 1 | S. cerevisiae deletion strains, locus YML032C, strain rad52, active compounds read low 1 | S. cerevisiae deletion strains, locus YML120C, strain ndi1, active compounds read low 1 | S. cerevisiae deletion strains, locus YML124C, strain tub3, active compounds read low 0.994 | S. cerevisiae deletion strains, locus YMR058W, strain fet3, active compounds read low 0.983 | S. cerevisiae deletion strains, locus YMR078C, strain ctf18, active compounds read low 0.992 | S. cerevisiae deletion strains, locus YMR125W, strain sto1, active compounds read low 1 | S. cerevisiae deletion strains, locus YMR129W, active compounds read low 0.985 | S. cerevisiae deletion strains, locus YMR205C, strain PFK2, active compounds read low 1.05 | S. cerevisiae deletion strains, locus YMR223W, strain ubp8, active compounds read low 0.994 | S. cerevisiae deletion strains, locus YMR231W, strain pep5, active compounds read low 0.972 | S. cerevisiae deletion strains, locus YMR307W, strain GAS1, active compounds read low 1.06 | S. cerevisiae deletion strains, locus YNL067W, strain RPL9B, active compounds read low 0.999 | S. cerevisiae deletion strains, locus YNL071W, strain lat1, active compounds read low 0.986 | S. cerevisiae deletion strains, locus YNL183C, strain NPR1, active compounds read low 0.972 | S. cerevisiae deletion strains, locus YNL209W, strain ssb2, active compounds read low 1.03 | S. cerevisiae deletion strains, locus YNL233W, strain BNI4, active compounds read low 1 | S. cerevisiae deletion strains, locus YNL248C, strain rpa49, active compounds read low 0.984 | S. cerevisiae deletion strains, locus YNL250W, strain rad50, active compounds read low 0.96 | S. cerevisiae deletion strains, locus YNL271C, strain bni1, active compounds read low 0.986 | S. cerevisiae deletion strains, locus YNL298W, strain CLA4, active compounds read low 0.992 | S. cerevisiae deletion strains, locus YNL307C, strain MCK1, active compounds read low 1 | S. cerevisiae deletion strains, locus YNL322C, strain KRE1 (second series), active compounds read low 0.969 | S. cerevisiae deletion strains, locus YNL322C, strain KRE1, active compounds read low 1 | S. cerevisiae deletion strains, locus YNR049C, strain mso1, active compounds read low 0.973 | S. cerevisiae deletion strains, locus YNR052C, strain pop2, active compounds read low 0.952 | S. cerevisiae deletion strains, locus YOL012C, strain htz1 1.05 | S. cerevisiae deletion strains, locus YOL147C, strain pex11, active compounds read low 0.991 | S. cerevisiae deletion strains, locus YOR001W, strain rrp6, active compounds read low 0.917 | S. cerevisiae deletion strains, locus YOR061W, strain CKA2, active compounds read low 1.01 | S. cerevisiae deletion strains, locus YOR069W, strain VPS5, active compounds read low 0.987 | S. cerevisiae deletion strains, locus YOR070C, strain gyp1, active compounds read low 0.981 | S. cerevisiae deletion strains, locus YOR080W, strain dia2, active compounds read low 0.981 | S. cerevisiae deletion strains, locus YOR083W, strain WHI5, active compounds read low 1.04 | S. cerevisiae deletion strains, locus YOR106W, strain vam3, active compounds read low 1.01 | S. cerevisiae deletion strains, locus YOR136W, strain idh2, active compounds read low 0.981 | S. cerevisiae deletion strains, locus YOR144C, strain elg1, active compounds read low 0.993 | S. cerevisiae deletion strains, locus YOR184W, strain ser1, active compounds read low 1.07 | S. cerevisiae deletion strains, locus YOR231W, strain MKK1, active compounds read low 1 | S. cerevisiae deletion strains, locus YOR265W, strain rbl2, active compounds read low 0.973 | S. cerevisiae deletion strains, locus YOR270C, strain vph1, active compounds read low 0.978 | S. cerevisiae deletion strains, locus YOR290C, strain snf2, active compounds read low 1.01 | S. cerevisiae deletion strains, locus YOR316C, strain cot1, active compounds read low 0.991 | S. cerevisiae deletion strains, locus YPL051W, strain arl3, active compounds read low 0.996 | S. cerevisiae deletion strains, locus YPL055C, strain LGE1, active compounds read low 1.08 | S. cerevisiae deletion strains, locus YPL078C, strain atp4, active compounds read low 1.03 | S. cerevisiae deletion strains, locus YPL106C, strain sse1, active compounds read low 1.03 | S. cerevisiae deletion strains, locus YPL240C, strain hsp82, active compounds read low 0.974 | S. cerevisiae deletion strains, locus YPL241C, strain CIN2, active compounds read low 1.01 | S. cerevisiae deletion strains, locus YPL256C, strain CLN2, active compounds read low 0.983 | S. cerevisiae deletion strains, locus YPR119W, strain clb2, active compounds read low 0.985 | S. cerevisiae deletion strains, locus YPR141C, strain kar3, active compounds read low 0.99 | S. cerevisiae deletion strains, locus YPR163C, strain tif3, active compounds read low 0.995 | S. cerevisiae deletion strains, locus YPR167C, strain met16, active compounds read low 0.976 | S. cerevisiae deletion strains, strain wtn01, active compounds read low 1.04 | S. cerevisiae strains, strain wild type, active compounds read low 1.02
